RGS4-Gao reg: modulators of RGS4 binding to Galphao, primary screen, biochemical, multiplexed bead flow cytometry. Guanine nucleotide-binding protein G(o) subunit alpha (Homo sapiens), P09471. binding response (% of control), % at 10 µM. AID 1415, 2008. actives lie on both sides. 220,000 tested, 0.33% active; in the data active means binding response below about 49% or above about 150%; inactive means in between;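 further: fluorescent Galphao activated with aluminum fluoride binding bead-coupled RGS4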
RGS7-Gao reg: RGS7-Galphao binding modulators, primary screen, biochemical, multiplexed bead flow cytometry; Guanine nucleotide-binding protein G(o) subunit alpha (Homo sapiens), P09471; actives lie on both sides; binding response (% of control), % at 10 µM; 220,000 tested, 0.35% active; in the data active means binding response below about 49% or above about 150%; inconclusive means no clear call, values can overlap the other calls; inactive means in between;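 further: fluorescent Galphao held in activated GDP-AlF4 state binding bead-coupled RGS7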
RGS16-Gao: modulators of RGS16 binding to Galphao, primary screen, biochemical, human proteins, multiplexed bead flow cytometry; bead-based flow cytometry RGS16-Galphao binding, fluorescence; actives lie on both sides; binding response (% of control), % at 10 µM; 220,000 tested, 0.38% active; call rule not given here;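 further: Galphao activated by GDP with aluminum fluoride before binding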
Target sequence (O15492 whole entry, looked up): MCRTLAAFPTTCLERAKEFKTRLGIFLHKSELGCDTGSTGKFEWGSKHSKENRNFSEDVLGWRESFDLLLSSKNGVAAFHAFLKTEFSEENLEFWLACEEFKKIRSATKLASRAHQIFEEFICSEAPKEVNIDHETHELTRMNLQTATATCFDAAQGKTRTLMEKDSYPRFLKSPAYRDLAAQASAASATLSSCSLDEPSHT
Target sequence (P09471 whole entry, looked up): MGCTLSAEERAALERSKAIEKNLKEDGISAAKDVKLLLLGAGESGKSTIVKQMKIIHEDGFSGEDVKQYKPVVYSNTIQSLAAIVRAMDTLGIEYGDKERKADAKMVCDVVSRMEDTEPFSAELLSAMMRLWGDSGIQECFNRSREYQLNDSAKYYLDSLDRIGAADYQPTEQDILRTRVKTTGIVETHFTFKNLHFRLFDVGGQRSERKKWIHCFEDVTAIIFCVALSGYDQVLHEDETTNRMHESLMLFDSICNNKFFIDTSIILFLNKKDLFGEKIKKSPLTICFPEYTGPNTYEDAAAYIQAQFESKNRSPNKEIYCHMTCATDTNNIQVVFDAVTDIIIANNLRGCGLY
RGS8-Gao reg: RGS8-Galphao binding modulators, primary screen, biochemical, multiplexed bead flow cytometry | Guanine nucleotide-binding protein G(o) subunit alpha (Homo sapiens), P09471 | actives lie on both sides | response (percent of control binding), % at 10 µM | 220,000 tested, 0.34% active | AID 1423, 2008; in the data active means response below about 60% or above about 140%; inactive means in between;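 further: Galphao activated as the GDP aluminium fluoride complex binding bead-coupled RGS8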
GSH bead fluor: compound fluorescence on glutathione beads, profiling panel, artefact control, biophysical, 488/530 nm, flow cytometry; GSH beads flow cytometry, compound fluorescence 488/530 nm; stronger effect = higher value; fluorescence (KMESF) at 10 µM; 190,000 tested, 0.25% active; in the data active means fluorescence above about 89;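 further: glutathione beads carrying GST-tagged Bcl family fusion proteins plus one bare bead set; values are compound well signal with DMSO vehicle wells as background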
Avidin bead fluor: green autofluorescence of compounds with avidin beads – biophysical, 488/530 nm, flow cytometry, artefact control, profiling panel | compound fluorescence 488/530 nm; stronger effect = higher value | fluorescence (KMESF) at 10 µM | 220,000 tested, 0.38% active | AID 1775, 2009; in the data active means fluorescence above about 47
The depositor's hits bear a star; ? = inconclusive; . = not tested or not shown. In the library only some 1.2% were active in any assay of this set; here they are far more common.

SMILES | RGS4-Gao reg | RGS7-Gao reg | RGS16-Gao | RGS8-Gao reg | GSH bead fluor | Avidin bead fluor
Cc1ccc(C(=O)Nc2ccc(CC(=O)O)cc2)o1 | 97 | 98 | 97 | 100 | 254* | 6
CCCC(=O)NCCCCNC(=O)CCC | 100 | 99 | 74 | 96 | 36 | 9
c1ccc(-c2onc3c2CCCC3)cc1 | 101 | 110 | 97 | 108 | 242* | 8
CC(=O)C1=C(O)C(=O)N(Cc2cccnc2)C1c1ccc(Cl)cc1 (configuration not stated) | 100 | 102 | 100 | 100 | 16 | 21
O=C(O)c1ccc2c(c1)C(=O)N(N1C(=O)c3ccccc3C1=O)C2=O | 101 | 106 | 116 | 99 | 111* | 24
COc1cccc(C(=O)N2CCN(C(=O)Cc3ccccc3)CC2)c1 | 95 | 107 | 104 | 104 | 22 | 54*
CCc1nnc(NC(=O)CN2CCN(c3nc(-c4ccccc4)cs3)CC2)s1 | 103 | 110 | 100 | 103 | 19 | 47*
C=CCN1C(=O)S/C(=C/c2ccsc2)C1=O | 105 | 106 | 73 | 92 | 108* | 4
CCCCn1c(=NC(=O)c2ccco2)c(C(=O)OCC)cc2c(=O)n3cccc(C)c3nc21 | 66 | ? | 79 | 91 | . | 5
CCOc1ccc(/C(O)=C2\C(=O)C(=O)N(c3cc(C)on3)C2c2ccccc2OC)cc1 (configuration not stated) | 142 | 138 | 162 | 116 | 15 | 76*
NC(=S)n1[nH]c(-c2ccc([N+](=O)[O-])cc2)c(N=Nc2ccccc2[N+](=O)[O-])c1=O | 99 | 105 | 104 | 102 | 453* | 9
CCOC(=O)C1=C(C)NC2=C(C(=O)CC(C)(C)C2)C1c1coc2ccccc2c1=O (configuration not stated) | 107 | 106 | 122 | 103 | 19 | 60*
CCOC(=O)CSc1nc2cc3c(cc2cc1C)OCO3 | 114 | 140 | 97 | 98 | 12 | 72*
S=C1COC(c2ccccc2)N1c1ccccc1 (configuration not stated) | 89 | 92 | 92 | 101 | 142* | 5
S=C1NC2CCCCC2N1 (configuration not stated) | 100 | ? | 102 | 100 | 14 | 10
CCn1c(SCC(=O)Nc2nccc(C)n2)nc2ccccc21 | 101 | ? | 106 | 103 | . | 3
COc1ccc2c(C(=O)CCl)c[nH]c2c1 | 105 | ? | 98 | 101 | . | 10
COc1ccc2c(c1)c1ncn(CCCN3CCOCC3)c(=O)c1n2C | 101 | 102 | 110 | 106 | 16 | 7
COCCN1C(=O)c2ccccc2C(C(=O)NCCN(C)C)C1c1ccc(F)cc1 (configuration not stated) | 91 | 93 | 96 | 96 | 24 | 32
O=C(O)C1CC=CCC1C(=O)Nc1cccc(Cl)c1 (configuration not stated) | 102 | 102 | 102 | 105 | 277* | 7
CCSc1nnc(NC(=O)CSc2nc3c(c(=O)n2-c2ccccc2)SCC3)s1 | 100 | 102 | 106 | 103 | 147* | 7
Cn1nc(-c2ccccc2)c(C(O)c2ccc(Cl)cc2)c1Cl (configuration not stated) | 100 | 108 | 103 | 99 | 13 | 56*
O=C(NCc1cccnc1)Nc1cccc(NC(=O)NCc2cccnc2)c1 | 102 | 102 | 103 | 100 | 49 | 3
NCCSc1c(-c2ccc(Cl)cc2)[nH]c2ccccc12 | 104 | ? | 106 | 102 | . | 6
Cn1cc(S(=O)(=O)NCc2ccc(Cl)cc2)c(=O)n(C)c1=O | 102 | ? | 99 | 100 | . | 8
COc1ccc2c(C)cc(SCC(=O)Nc3cccnc3Cl)nc2c1 | 101 | 104 | 100 | 99 | 11 | 9
Cc1csc(SCC(=O)NC(=O)NC2CCCC2)n1 | 90 | 92 | 91 | 94 | 16 | 8

Bioassay records: PubChem BioAssay, NMMLSC
